# Only some compounds are listed: those with a hit (about 0.58% of all), similar ones and a draw of the others.
# Epigenetic derep: Quantitative High-Throughput Screen for Regulators of Epigenetic Control; murine LDR cells, GFP reporter derepression, 30 h; Potency, µM (top dose mostly 53.9 µM), usual class: activators; 280,000 tested, 0.2% active; also: nearly all actives have a fitted effect of over 60% in size
#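 Murine LDR cells bearing a silenced CMV-driven GFP reporter were exposed to compound for 30 h at 37 C. After PBS washes, GFP-positive cells (20-120 um objects) counted by laser-scanning microplate cytometry.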
# PKM2 activator: qHTS Assay for Activators of Human Muscle isoform 2 Pyruvate Kinase; Pyruvate kinase PKM (Homo sapiens), P14618; purified PKM2, Kinase-Glo ATP luminescence, activation; response scale: 0% is enzyme alone, no compound; AID 1631, 2009; 260,000 tested, 0.34% active; Potency, µM (series often up to 57.5 µM), actives largely listed as activators; also: nearly all actives have a fitted effect of over 55% in size
# Target sequence (P14618 whole entry, looked up, canonical isoform): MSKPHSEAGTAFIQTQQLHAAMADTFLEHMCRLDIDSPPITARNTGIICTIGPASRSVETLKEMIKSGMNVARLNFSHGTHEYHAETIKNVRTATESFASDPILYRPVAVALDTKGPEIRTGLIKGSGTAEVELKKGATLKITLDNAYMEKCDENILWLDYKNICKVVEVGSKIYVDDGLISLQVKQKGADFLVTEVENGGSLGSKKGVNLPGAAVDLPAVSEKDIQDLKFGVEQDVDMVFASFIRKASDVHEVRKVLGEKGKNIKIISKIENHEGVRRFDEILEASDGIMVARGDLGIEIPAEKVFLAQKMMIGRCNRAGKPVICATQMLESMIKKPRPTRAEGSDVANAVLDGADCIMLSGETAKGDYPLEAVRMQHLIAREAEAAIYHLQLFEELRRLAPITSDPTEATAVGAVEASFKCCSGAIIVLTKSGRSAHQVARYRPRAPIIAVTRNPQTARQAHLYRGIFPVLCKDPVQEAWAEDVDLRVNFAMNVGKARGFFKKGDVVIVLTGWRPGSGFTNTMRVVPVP
#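 Purified hPK-M2 (>95% pure) converted ADP (0.1 mM final) to ATP with 0.5 mM PEP in 50 mM imidazole pH7.2, KCl, MgCl2, Tween 20, BSA; 1 h at room temperature. ATP detected by Kinase-Glo luminescence.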
# B2AR arrestin: qHTS assay of beta-arrestin-biased ligands of beta2-adrenergic receptor; Beta-2 adrenergic receptor (Homo sapiens), P07550; beta-arrestin recruitment to beta2AR, cell-based reporter; Potency, µM (highest dose often 46.1 µM), usual class: activators; 330,000 tested, 0.02% active; also: nearly all actives have a fitted effect of over 65% in size
# PINK1 expr mod: A Quantitative High throughput Screen to Identify Chemical Modulators of PINK1 Expression; PINK1 immunofluorescence, high-content cytometry, 24 h; AID 624263, 2012; 410,000 tested, 0.2% active; Potency, µM (highest dose often 76.6 µM), actives largely listed as activators; active = well fitted activation curve with a large enough effect; inconclusive = small, poorly fitted or top-dose-only effect; cell line not stated here; also: nearly all actives have a fitted effect of over 65% in size
#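 Measures PINK1 amount and localization on or inside mitochondria by immunofluorescence. Stable cells get compounds at 5 concentrations for 24 hours before fixation and staining; CCCP controls included.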
# IL2 activator: qHTS of IL-2 Activators; IL-2 activation reporter assay, cell-based qHTS; stimulated with anti-CD3/CD4/CD28 beads; in transgenic mouse T cells; activation, % (series mostly up to about 46 µM); 360,000 tested, 0.065% active; in the data active = activation above about 50%; inconclusive = mostly about 30% to 49%
#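 Readout: EGFP and DsRed signals by fluorescent plate cytometry. Unstimulated transgenic mouse T cells received compound 60 min before antibody-bead stimulation, then incubated 18 h at 37 degrees C.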
# Hits are given with their value; i = inactive; ? = inconclusive; nt = no result given. Unless noted, calls follow the shape of the dose curve; as a rule, active = well fitted curve in the direction sought with a large enough effect; inconclusive = small, poorly fitted or top-dose-only effect, or another doubt; inactive = no such curve, though single readings can be large; an effect the other way counts as inactive or inconclusive.
SMILES,Epigenetic derep,PKM2 activator,B2AR arrestin,PINK1 expr mod,IL2 activator
Cc1ccc2nc(SCC(=O)NCC3Cc4cc(-c5ncccc5C)ccc4O3)[nH]c2c1 (centres undefined),nt,nt,nt,i,nt
CCc1noc(C)c1C(=O)N1CCOc2ccc(CN3CCN(c4ccccn4)CC3)cc2C1,nt,nt,nt,i,nt
CCn1c(-c2ccccc2F)nc2cc(NC(C)=O)cc(C(=O)NCC3CCOCC3)c21,nt,nt,nt,i,nt
CCn1c(-c2cccnc2)nc2cc(NC(=O)COC)cc(C(=O)N3CC[C@@H]4CCCC[C@H]4C3)c21,nt,nt,nt,i,nt
CCN(CC)c1ccc(/C=C/c2cccc[n+]2C)c(OC)c1,nt,i,i,10µM,i
COC(=O)[C@@]1(Cc2ccc(F)cc2)[C@H]2c3cc(C(=O)N4CCCC4)n(Cc4ccc(C)o4)c3C[C@H]2CN1C(=O)c1ccccc1,?,13µM,nt,i,i
N#CC1=C(N)C2=CCCC[C@H]2[C@H](c2ccc(Br)cc2)C1(C#N)C#N,i,7.94µM,i,i,i
CC(C)(C)C(=O)/C=c1\s/c(=C\c2ccc(-c3ccc([N+](=O)[O-])cc3)o2)c(=O)n1CC(=O)NC(N)=O,?,i,i,i,164.1
CCOC(=O)Cn1c2ccc(OC)cc2c2nc3ccccc3nc21,?,i,i,i,51
O=C(Nc1ccc2c(c1)nc1n2CCN(Cc2ccccc2)C1)NC1CCCCC1,i,i,i,10µM,i
COc1ccc(OCc2nn3c(Cn4cnc5ccccc54)nnc3s2)cc1,i,25µM,i,i,i
CCCc1ccc(C(=O)NC(=O)c2ccccc2O)cc1,i,i,i,44.7µM,i
Cc1ccc(C)c(NC(=O)N2CCN(c3nnc(C)c4c(C)n(-c5ccccc5)nc34)CC2)c1,i,nt,nt,i,nt
Cc1ccc(-c2nc3ccccc3s2)cc1NC(=O)c1cc(-n2cnnc2)ccc1Cl,i,i,i,3.5µM,i
COc1ccc(F)cc1C(=O)C1CCCN(Cc2cccn2-c2ccccn2)C1 (centres undefined),i,i,i,i,i
CCOc1cc(/C=C(/C#N)c2nc3ccccc3[nH]2)ccc1Oc1ccc([N+](=O)[O-])cn1,?,i,i,nt,i
Cc1ccc(-n2ncc3c(N4CCCC4)ncnc32)c(C)c1,i,25µM,i,nt,i
Cc1occc1C(=O)Nc1cccc(-c2nc(CNC(=O)c3ccc(N4CCCCC4)cc3)c(C)o2)c1,nt,nt,nt,i,nt
CC(C)Oc1ccc(F)cc1-c1cc(C(=O)NCc2ccc(C(F)(F)F)cc2)[nH]n1,nt,nt,nt,i,i
CC1=NN(C(N)=S)C(=O)C1N=Nc1ccc(O)cc1 (centres undefined),i,i,i,i,i
COc1ccc(C)cc1NC(=O)N1CCN(c2nnc(C)c3c(C)n(-c4ccccc4)nc23)CC1,i,nt,nt,28.2µM,nt
COc1ccc(S(=O)(=O)NCc2nc(N3CCCC3)c3cccc(C)c3n2)cc1OC,nt,nt,nt,i,nt
COC(=O)c1c(OCCN2CCCCC2)cc(=O)n2c1CCN(Cc1cccc3nccnc13)CC2,nt,nt,nt,i,nt
Cc1ccc(N2C(=O)c3cccc4c(N)ccc(c34)C2=O)c2cccnc12,3.98µM,i,i,39.8µM,316.8
COc1cc(NC(=O)c2noc3c2CCC3)c(OC)cc1Cl,i,i,i,11.2µM,i
SMILES,Epigenetic derep,PKM2 activator,B2AR arrestin,PINK1 expr mod,IL2 activator
O=C(Nc1ccccc1)c1ccc(NCCc2ccccc2)c([N+](=O)[O-])c1,13µM,i,i,?,i
O=C(Oc1ccc(OC(=O)c2ccco2)c(S(=O)(=O)c2ccc(Br)cc2)c1)c1ccco1,i,4.47µM,i,i,i
CCOc1ccc(S(=O)(=O)N2CCN(C(=S)NCc3ccco3)CC2)cc1,i,14µM,i,i,i
Clc1ccccc1Cn1nnc2c(NCC3CC3)ncnc21,i,8.91µM,i,i,i
COc1ccc(O)c(CN2CCC3(CC2)c2ccccc2[C@@H](NC(=O)c2cccc(F)c2)[C@@H]3OC)c1,nt,nt,nt,i,nt
Oc1ccccc1CNc1ccc(Br)cn1,i,31.6µM,i,i,i
CSc1nc2ccc(NS(=O)(=O)c3ccc4c(c3)OCCO4)cc2s1,i,15.8µM,i,i,i
CCCCCCN1C[C@H](O)[C@@H](n2cc(-c3ccc(F)cc3)nn2)C[C@@H]1c1ccc(Cl)cc1,nt,nt,nt,15.8µM,i
N#CC(C#N)=Cc1cnc(N2CCN(c3ccccc3)CC2)s1,nt,nt,i,31.6µM,?
COc1ccccc1-c1ccnc(-n2ncc(C(=O)N(C)C(C)c3nc(C)cs3)c2C2CC2)n1 (centres undefined),nt,nt,nt,i,nt
CC(C)C(NS(C)(=O)=O)c1nnc2n1CCN(Cc1ccc3cccnc3c1)CC2 (centres undefined),nt,nt,nt,i,nt
CN1C(=O)/C(=C\c2ccccc2OCc2ccccc2)SC1=S,nt,nt,i,?,i
OC1CCN(Cc2ccc3c(c2)CN(C/C=C/c2ccco2)CCO3)CC1,nt,nt,nt,i,nt
CCn1cc(C(=O)O)c(=O)c2cnc(N3CCN(C(=S)Nc4ccccc4)CC3)nc21,i,i,i,i,i
Fc1ccc(N2CCN(Cc3ccc4c(c3)CN(Cc3cccn3-c3ncccn3)CCO4)CC2)cc1,nt,nt,nt,i,nt
CCN(CCO)c1nc(SC)nc2c1sc1nc(-c3ccco3)c3c(c12)CCC3,?,i,i,i,i
Cc1c(C(=O)NC2CCCCCC2)sc2ncnc(NCC3CCCO3)c12 (centres undefined),nt,nt,nt,i,nt
CC(C)N1CCc2c(sc(NC(=O)c3cc(-c4cccs4)nc4ccccc34)c2C(N)=O)C1,18µM,i,i,i,i
N#Cc1c(NC(=O)c2ccccc2Cl)n(Cc2ccccc2)c2nc3ccccc3nc12,i,i,i,?,i
NC(=O)c1ccc(NCCc2ccccc2)c([N+](=O)[O-])c1,i,?,i,i,i
Cc1cc(-c2csc(NC(=O)c3ccc(=O)[nH]c3)n2)c(C)n1Cc1ccco1,i,10µM,i,i,i
CCOC(=O)c1ccc(Nc2nnc(C(C)(C)C)c(=O)[nH]2)cc1,?,?,i,25µM,i
CC(C)N1CCc2c(sc(N)c2C#N)C1,i,i,i,2.82µM,i
CN(C)c1ccc(/C=C/c2cc[n+](C)cc2)cc1,11.2µM,i,i,i,i
Cc1ccc(S(=O)(=O)N2CCN(c3cnn(C)c(=O)c3Cl)CC2)cc1,i,20µM,i,i,i
CC(=O)N1CCc2c(sc(NC(=O)c3ccc([N+](=O)[O-])o3)c2C#N)C1,11µM,i,i,i,i
COC(=O)Cn1cc(/C=N/NC(=O)c2ccc(C#N)cc2F)c2ccccc21,i,i,i,11.2µM,i

# Compound activity deposited in PubChem BioAssay by National Center for Advancing Translational Sciences (NCATS).
